We go through 14 compounds from PubChem BioAssay.

Assay [1] has as its system Plasmodium falciparum Sir2 (PF13_0152, Sir2A). Put plainly: Plasmodium falciparum Sir2A binding compounds – biochemical, small-molecule microarray, 635 nm fluorescence, primary screen (AID 1098).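 Further: score merges spot fluorescence intensity with its signal-to-noise ratio.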 The conditions noted are these: fluorescence 635 nm, higher = more signal.
Assay [2] can be described thus: probe aDKK1 binding to arrayed compounds – biochemical, biotinylated probe, 635/667 nm fluorescence, primary screen (AID 1099).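 Further: score merges 667nm spot fluorescence with signal to noise across triplicate slides; reference of the scale not given here.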 The conditions noted are these: small-molecule microarray, higher = more signal.
Assay [3] in a line: probe aCHRDL2 binding to arrayed compounds – biochemical, biotinylated probe, 635/667 nm fluorescence, primary screen (AID 1100). The conditions noted are these: small-molecule microarray, higher = more signal.
A short description of assay [4]: change in splice reporter luminescence, either direction, cell-based, HEK293, spliceosome inhibition project, primary screen (AID 1101).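 Further: HEK293 cells carrying a splicing-competent luciferase reporter gene; test concentration not given here.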 The conditions noted are these: HEK293 splicing luciferase reporter, 24 h, higher = more signal, called active from +8 up or from −8 down. In general terms: In a reporter assay the amount or activity of a reporter protein is the signal.

Assay [5] has as its target Fibroblast growth factor 10 (Homo sapiens) (UniProt O15520). Put plainly: compounds binding fibroblast growth factor 10 – biochemical, small-molecule microarray, 635 nm fluorescence, primary screen (AID 1102). The conditions noted are these: FGF10 binding, fluorescence 635 nm, higher = more signal.
The test system of assay [6] is glycogen synthase kinase-3 (GSK3A per assay name; protocol says GSK3B). Put plainly: compounds binding glycogen synthase kinase-3 – biochemical, small-molecule microarray, 635 nm fluorescence, GSK3A, primary screen (AID 1103). Further: the record names both GSK3A and GSK3B. The conditions noted are these: fluorescence 635 nm, higher = more signal.
Assay [7] addresses Epidermal growth factor receptor (Homo sapiens) (UniProt P00533). Put plainly: compounds binding epidermal growth factor receptor – biochemical, small-molecule microarray, 635 nm fluorescence, primary screen (AID 1104).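 Further: score merges 667 nm emission intensity with spot signal to noise over triplicate slides.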 The conditions noted are these: EGFR binding, higher = more signal.
Assay [8] concerns the target Follistatin-related protein 3 (Homo sapiens) (UniProt O95633). The experiment in a line: compounds binding follistatin-related protein 3 – biochemical, small-molecule microarray, 635 nm fluorescence, primary screen (AID 1105).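 Further: score merges emission near 667 nm and signal to noise per printed spot across three slides.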 The conditions noted are these: FSTL3 binding, higher = more signal.
Assay [9] concerns the target Dickkopf-related protein 1 (Homo sapiens) (UniProt O94907). The experiment in a line: small molecules binding DKK1 protein – biochemical, small-molecule microarray, 635 nm fluorescence scan, primary screen (AID 1106).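 Further: score merges emission near 667 nm with signal to noise over three replicate slides.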 The conditions noted are these: higher = more signal.
The test system of assay [10] is Inhibin beta A chain (activin A). Put plainly: small molecules binding activin A – biochemical, small-molecule microarray, 635 nm fluorescence scan, primary screen (AID 1107).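 Further: mouse activin A protein probed at 4.33 µg/mL on printed slides; score merges bound-protein fluorescence near 667 nm with spot signal-to-noise.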 The conditions noted are these: INHBA, higher = more signal.

The source made the active and inactive calls.

Follistatin-related protein 3 (Homo sapiens), sequence (O95633 whole entry, looked up): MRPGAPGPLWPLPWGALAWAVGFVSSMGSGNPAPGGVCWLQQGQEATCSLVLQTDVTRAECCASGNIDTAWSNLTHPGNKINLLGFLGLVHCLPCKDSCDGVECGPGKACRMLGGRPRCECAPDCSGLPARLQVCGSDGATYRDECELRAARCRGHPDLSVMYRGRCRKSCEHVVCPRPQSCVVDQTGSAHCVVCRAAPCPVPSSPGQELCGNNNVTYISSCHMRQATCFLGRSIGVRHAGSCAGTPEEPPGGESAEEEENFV
Dickkopf-related protein 1 (Homo sapiens), sequence (O94907 whole entry, looked up): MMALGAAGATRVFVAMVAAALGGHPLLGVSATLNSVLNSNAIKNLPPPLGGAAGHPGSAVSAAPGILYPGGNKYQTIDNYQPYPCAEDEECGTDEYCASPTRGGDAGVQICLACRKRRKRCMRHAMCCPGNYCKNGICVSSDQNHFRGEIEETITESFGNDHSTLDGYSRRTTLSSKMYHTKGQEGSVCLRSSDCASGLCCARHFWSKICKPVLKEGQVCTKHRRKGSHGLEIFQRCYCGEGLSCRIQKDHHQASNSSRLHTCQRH
Epidermal growth factor receptor (Homo sapiens), sequence (P00533 whole entry, looked up): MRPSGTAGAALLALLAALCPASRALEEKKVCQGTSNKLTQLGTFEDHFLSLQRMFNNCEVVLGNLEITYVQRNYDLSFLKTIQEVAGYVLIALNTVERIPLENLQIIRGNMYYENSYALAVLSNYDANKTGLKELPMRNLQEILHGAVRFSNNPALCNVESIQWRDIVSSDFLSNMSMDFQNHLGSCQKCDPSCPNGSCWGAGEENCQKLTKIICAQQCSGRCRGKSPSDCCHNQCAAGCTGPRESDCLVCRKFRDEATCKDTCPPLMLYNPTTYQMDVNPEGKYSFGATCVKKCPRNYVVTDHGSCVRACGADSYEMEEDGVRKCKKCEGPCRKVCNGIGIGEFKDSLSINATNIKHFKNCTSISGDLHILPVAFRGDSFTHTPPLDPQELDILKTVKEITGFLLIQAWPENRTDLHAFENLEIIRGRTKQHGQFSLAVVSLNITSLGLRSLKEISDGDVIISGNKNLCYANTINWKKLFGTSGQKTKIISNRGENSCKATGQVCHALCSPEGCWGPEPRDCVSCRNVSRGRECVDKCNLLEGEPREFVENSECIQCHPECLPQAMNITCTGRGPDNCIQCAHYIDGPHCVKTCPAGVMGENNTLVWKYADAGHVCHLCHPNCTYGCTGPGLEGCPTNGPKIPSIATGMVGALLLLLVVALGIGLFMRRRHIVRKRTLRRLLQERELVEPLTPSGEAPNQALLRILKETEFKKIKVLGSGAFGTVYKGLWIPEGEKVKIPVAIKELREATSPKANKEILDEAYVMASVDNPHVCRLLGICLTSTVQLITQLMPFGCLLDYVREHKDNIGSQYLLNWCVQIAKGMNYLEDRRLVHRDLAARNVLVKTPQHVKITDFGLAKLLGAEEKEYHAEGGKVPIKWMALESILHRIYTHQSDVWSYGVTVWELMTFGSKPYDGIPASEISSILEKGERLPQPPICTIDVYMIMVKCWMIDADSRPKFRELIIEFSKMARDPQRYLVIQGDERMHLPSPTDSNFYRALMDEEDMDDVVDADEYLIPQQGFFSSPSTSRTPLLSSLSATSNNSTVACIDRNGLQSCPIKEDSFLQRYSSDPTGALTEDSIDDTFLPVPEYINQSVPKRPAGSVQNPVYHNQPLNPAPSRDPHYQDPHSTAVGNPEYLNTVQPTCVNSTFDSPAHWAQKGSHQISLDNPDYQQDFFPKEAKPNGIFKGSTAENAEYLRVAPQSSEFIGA
Fibroblast growth factor 10 (Homo sapiens), sequence (O15520 whole entry, looked up): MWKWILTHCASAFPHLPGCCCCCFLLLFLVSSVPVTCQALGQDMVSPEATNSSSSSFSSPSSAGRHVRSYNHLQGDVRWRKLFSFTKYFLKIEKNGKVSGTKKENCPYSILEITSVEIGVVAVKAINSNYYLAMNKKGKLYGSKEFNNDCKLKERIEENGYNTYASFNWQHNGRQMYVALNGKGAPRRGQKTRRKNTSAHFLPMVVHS

As to `COC(=O)CC=C[C@H](C)[C@@H](OCc1cccc(Br)c1)[C@@H](C)[C@H](OC)C1CCCCC1`, the composite z-score is 0.242 in assay [1]; -0.462 in [2]; -0.233 in [3]; -0.0117 in [5]; -1.16 in [6]; 0.153 in [7]. The composite z-score in [8] was -0.449; in [9], 0.515; in assay [10], 1.34. In assay [4], the z-score was -0.256 (inactive).
Consider `CCOC(=O)[C@H](Cc1ccccc1)NC(=O)CCC1CC(OC(=O)NCc2cccc3ccccc23)CC2(CCCC(COC(=O)NCC(c3ccccc3)c3ccccc3)O2)O1` (stereo not given in full), for which the composite z-score in assay [1] was 0.812; in assay [2] it was 0.127; in [3], -0.464; in assay [5], 0.684; in assay [6], 0.588; in assay [7], 0.356. Also, the composite z-score in [8] amounted to 0.501; in assay [9], 0.37; in assay [10], 0.0413. In addition, in [4], the z-score was -1.21 (inactive).
Take `CCOC(=O)[C@H](CC(C)C)NC(=O)CCC1CC(OC(=O)NCc2cccc3ccccc23)CC2(CCCC(COC(=O)NCc3cccc(C(F)(F)F)c3)O2)O1` (stereo not given in full): the composite z-score in assay [1] was 0.0007; in assay [2], -0.167; in [3], -0.346; in assay [5], 0.475; in assay [6] it was 0.362; in assay [7], 0.508. Further, the composite z-score in assay [8] was 0.346; in assay [9], 0.491; in assay [10], -0.0188. Also, the z-score in assay [4] was -0.349 (inactive).
`COC(=O)[C@H](C)NC(=O)CCC1CC(OC(=O)NCc2ccc3c(c2)OCO3)CC2(CCCC(COC(=O)NCCc3ccccc3OC)O2)O1` (stereo not given in full): the composite z-score was 0.417 in [1]; -0.037 in assay [2]; -0.24 in assay [3]; 0.0774 in [5]; 0.0268 in assay [6]; -0.102 in assay [7]. Moreover, the composite z-score in [8] was -0.108; in [9], -0.253; in assay [10] it was -0.28. For the same compound, the z-score in assay [4] was -0.293 (inactive).
As for `CO[C@@H]1C=CCC(=O)N[C@@H](C)C(=O)OC[C@@H](OC)[C@H](C)CCCC(=O)OC[C@H]1C`, the composite z-score in [1] was 1.55; in assay [2], -0.352; in [3], -1.05; in [5], 0.473; in assay [6] it was 0.0516; in [7], 1.08. Also, the composite z-score in assay [8] was determined as 1.22; in [9], 1.64; in [10], 1.23. The z-score in assay [4] was -0.646 (inactive).
Turning to `COC(=O)CC=C[C@@H](C)[C@@H]1C=C[C@H](O)[C@@H](CO)O1`, the composite z-score in [1] is 0.146; in assay [2], -0.0367; in assay [3], -0.48; in assay [5], 0.666; in assay [6], 0.753; in [7] it was 0.369. Further, the composite z-score in assay [8] was found to be 0.559; in assay [9], 1.15; in assay [10] it was 0.165. Also, the z-score in assay [4] is -0.593 (inactive).
Turning to `CC(=O)OC[C@H]1O[C@H](CC=NO[C@H](C)c2cn([C@H](CO)Cc3ccccc3)nn2)C=C[C@@H]1OC(C)=O`, the composite z-score was 0.95 in assay [1]; -0.154 in [2]; -0.357 in assay [3]; 0.945 in assay [5]; 0.926 in assay [6]; 0.569 in assay [7]. The values for the composite z-score in assay [8], in assay [9] and in assay [10] were 0.995, 1.43 and -0.143, respectively. For the same compound, the z-score in [4] is 0.67 (inactive).
On to `CCOC(=O)CCN1C(=O)[C@H]2[C@H]3[C@H](O)[C@H](O)CC(=NNC(=O)OCc4ccccc4)[C@@H]3CC[C@H]2C1=O`, for which the composite z-score in [1] was 0.205; in assay [2], -0.111; in [3], -0.201; in assay [5], 0.709; in [6], 0.323; in assay [7], 0.188. Besides, the composite z-score in assay [8] was 0.993; in assay [9] it was 0.516; in assay [10], -0.196. In addition, the z-score in assay [4] was 0.265 (inactive).
As to `CC(C)(C)N1C(=O)[C@H]2[C@H]3[C@H](O)[C@H](O)CC(=NO[C@@H]4O[C@H](CO)[C@@H](O)[C@H](O)[C@H]4O)[C@H]3CC[C@H]2C1=O`, the composite z-score in assay [1] was 0.0937; in [2], -0.215; in [3] it was -0.38; in [5] it was 0.16; in assay [6], -0.524; in assay [7], 0.408. Moreover, the composite z-score in [8] stood at 0.487; in [9] it was 0.639; in [10] it was 1.35. The z-score in assay [4] is 0.543 (inactive).
Regarding `CCCCC#C[C@@H]1C=C[C@H](Oc2cc(OC)c(OC)c(OC)c2)[C@@H](COC(=O)OCC)O1`, the composite z-score in [1] was 0.589; in [2] it was -0.328; in [3], -0.619; in assay [5], 0.306; in assay [6], -0.682; in assay [7], 0.0389. Further, the composite z-score in assay [8] is -0.203; in assay [9], 0.514; in assay [10] it was 0.444. For the same compound, the z-score in assay [4] is -0.696 (inactive).
As to `COc1ccc(O[C@H]2C=C[C@@H](c3ccccc3)O[C@@H]2CON=C(C)C)cc1`, the composite z-score in assay [1] is 1.04; in assay [2], 0.267; in [3] it was 0.755; in assay [5], -0.665; in assay [6], -1.12; in assay [7] it was -0.0601. Further, the composite z-score in assay [8] is -0.0815; in assay [9], -0.292; in [10] it was 1.42. Besides, the z-score in assay [4] was 1.07 (inactive).
Regarding `COC(=O)CC=C[C@@H](C)[C@@H](C=NOC[C@H]1O[C@H](c2ccccc2)C=C[C@@H]1Oc1ccc(OC)cc1)OC`, the composite z-score in [1] is -0.67; in assay [2], -0.242; in [3], -0.212; in [5] it was 0.268; in assay [6] it was -0.393; in [7], -0.587. In addition, the values for the composite z-score in [8], in assay [9] and in assay [10] were 0.173, -0.0407 and 0.807, respectively. The z-score in [4] is -0.194 (inactive).
For `COc1ccc(O[C@H]2C=C[C@@H](c3ccccc3)O[C@@H]2CON=C(C)CCN2CCc3nc(-c4ccccc4)c(-c4ccccc4)cc3C2)cc1`, the composite z-score was 0.51 in assay [1]; -0.259 in assay [2]; -0.0652 in assay [3]; -0.156 in [5]; -0.796 in [6]; -0.538 in [7]. For the same compound, the values for the composite z-score in assay [8], in assay [9] and in assay [10] were 0.0193, 0.162 and 0.829, respectively. In [4], the z-score is -0.365 (inactive).
As to `COCCNC(=O)OCC1CCCC2(CC(OC(=O)NCc3ccc4c(c3)OCO4)CC(CCC(=O)N[C@@H](C)C(=O)OC)O2)O1` (stereo not given in full), the composite z-score in [1] is 0.742; in [2] it was -0.205; in [3], -0.634; in assay [5], 0.696; in assay [6], 0.953; in [7], 0.696. Also, the composite z-score in [8] was 1.31; in assay [9], 0.518; in assay [10] it was 0.0253. Besides, in [4], the z-score was 0.442 (inactive).
